{
  "source": "PubChem BioAssay AID1159580",
  "about": "(chemical genetic matrix, 2015)",
  "assay": "chemical genetic growth profiling, strain panel (AID 1159580);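 note: tested at 20 µM; growth read once vehicle control cultures reached saturation at 30 °C; 1 = growth at the plate median or of vehicle wells; lower values mean less growth of the strain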",
  "settings": "S. cerevisiae deletion strains, growth OD",
  "note": "Several values for one entry are separate records, joined by “and”; a condition that tells them apart may be missing. Equal values may be shown once. Hit rate of the full screen: of about 5,500 compounds, about 2,000 (36%) were called active. Inconclusive results (about 18%) are left out. The list shows a part of the results. Values without a mark were called inactive. Cut-off read from the data, not from the text of the source: active = normalized growth mostly below about 0.91 (no sharp cut-off); inconclusive = no clear call, values can overlap the other calls; inactive = mostly above about 0.92.",
  "data": [
    {"molecule": "O=c1c(O)cccc2cc(O)c(O)c(O)c12", "values": [
      {"measurement": "normalized growth", "setting": "locus YAL021C, strain ccr4, stronger effect = lower value", "value": "0.082 (active)"},
      {"measurement": "normalized growth", "setting": "locus YAL026C, strain drs2, stronger effect = lower value", "value": "0.425 (active)"},
      {"measurement": "normalized growth", "setting": "locus YAL030W, strain snc1, stronger effect = lower value", "value": "0.884 (active)"},
      {"measurement": "normalized growth", "setting": "locus YBL061C, strain skt5, stronger effect = lower value", "value": "0.798 (active)"},
      {"measurement": "normalized growth", "setting": "locus YBR009C, strain hhf1, stronger effect = lower value", "value": "0.76 (active)"},
      {"measurement": "normalized growth", "setting": "locus YBR021W, strain FUR4, stronger effect = lower value", "value": 0.921},
      {"measurement": "normalized growth", "setting": "locus YBR023C, strain chs3, stronger effect = lower value", "value": "0.668 (active)"},
      {"measurement": "normalized growth", "setting": "locus YBR171W, strain sec66, stronger effect = lower value", "value": "0.881 (active)"},
      {"measurement": "normalized growth", "setting": "locus YBR229C, strain ROT2, stronger effect = lower value", "value": "0.844 (active)"},
      {"measurement": "normalized growth", "setting": "locus YBR231C, strain swc5, stronger effect = lower value", "value": "0.623 (active)"},
      {"measurement": "normalized growth", "setting": "locus YBR279W, strain paf1, stronger effect = lower value", "value": "0.856 (active)"},
      {"measurement": "normalized growth", "setting": "locus YCL011C, strain gbp2, stronger effect = lower value", "value": "0.859 (active)"},
      {"measurement": "normalized growth", "setting": "locus YCL016C, strain dcc1, stronger effect = lower value", "value": "0.858 (active)"},
      {"measurement": "normalized growth", "setting": "locus YCL029C, strain bik1, stronger effect = lower value", "value": "0.443 (active)"},
      {"measurement": "normalized growth", "setting": "locus YCL061C, strain MRC1, stronger effect = lower value", "value": "0.833 (active)"},
      {"measurement": "normalized growth", "setting": "locus YCL069W, strain vba3, stronger effect = lower value", "value": "0.858 (active)"},
      {"measurement": "normalized growth", "setting": "locus YCR088W, strain abp1, stronger effect = lower value", "value": "0.875 (active)"},
      {"measurement": "normalized growth", "setting": "locus YDL005C, strain med2, stronger effect = lower value", "value": 0.978},
      {"measurement": "normalized growth", "setting": "locus YDL035C, strain GPR1, stronger effect = lower value", "value": "0.678 (active)"},
      {"measurement": "normalized growth", "setting": "locus YDL040C, strain nat1, stronger effect = lower value", "value": 0.946},
      {"measurement": "normalized growth", "setting": "locus YDL074C, strain BRE1, stronger effect = lower value", "value": "0.497 (active)"},
      {"measurement": "normalized growth", "setting": "locus YDL101C, strain DUN1, stronger effect = lower value", "value": "0.457 (active)"},
      {"measurement": "normalized growth", "setting": "locus YDL185W, strain tfp1, stronger effect = lower value", "value": "0.501 (active)"},
      {"measurement": "normalized growth", "setting": "locus YDL192W, strain arf1, stronger effect = lower value", "value": "0.742 (active)"},
      {"measurement": "normalized growth", "setting": "locus YDR001C, strain nth1, stronger effect = lower value", "value": 0.925},
      {"measurement": "normalized growth", "setting": "locus YDR069C, strain doa4, stronger effect = lower value", "value": "0.166 (active)"},
      {"measurement": "normalized growth", "setting": "locus YDR101C, strain arx1, stronger effect = lower value", "value": "0.479 (active)"},
      {"measurement": "normalized growth", "setting": "locus YDR137W, strain rgp1, stronger effect = lower value", "value": "0.126 (active)"},
      {"measurement": "normalized growth", "setting": "locus YDR159W, strain sac3, stronger effect = lower value", "value": "0.149 (active)"},
      {"measurement": "normalized growth", "setting": "locus YDR162C, strain NBP2, stronger effect = lower value", "value": "0.515 (active)"},
      {"measurement": "normalized growth", "setting": "locus YDR195W, strain ref2", "value": "0.692 (active)"},
      {"measurement": "normalized growth", "setting": "locus YDR297W, strain sur2, stronger effect = lower value", "value": "0.877 (active)"},
      {"measurement": "normalized growth", "setting": "locus YDR318W, strain mcm21, stronger effect = lower value", "value": "0.885 (active)"},
      {"measurement": "normalized growth", "setting": "locus YDR334W, strain swr1, stronger effect = lower value", "value": "0.515 (active)"},
      {"measurement": "normalized growth", "setting": "locus YDR335W, strain msn5, stronger effect = lower value", "value": "0.18 (active)"},
      {"measurement": "normalized growth", "setting": "locus YDR388W, stronger effect = lower value", "value": "0.855 (active)"},
      {"measurement": "normalized growth", "setting": "locus YDR392W, strain spt3, stronger effect = lower value", "value": "0.738 (active)"},
      {"measurement": "normalized growth", "setting": "locus YDR502C, strain sam2, stronger effect = lower value", "value": "0.569 (active)"},
      {"measurement": "normalized growth", "setting": "locus YEL003W, strain gim4, stronger effect = lower value", "value": "0.671 (active)"},
      {"measurement": "normalized growth", "setting": "locus YEL037C, strain rad23, stronger effect = lower value", "value": "0.716 (active)"},
      {"measurement": "normalized growth", "setting": "locus YEL061C, strain CIN8 (second series), stronger effect = lower value", "value": "0.878 (active)"},
      {"measurement": "normalized growth", "setting": "locus YER015W, strain faa2, stronger effect = lower value", "value": "0.593 (active)"},
      {"measurement": "normalized growth", "setting": "locus YER016W, strain bim1, stronger effect = lower value", "value": "0.904 (active)"},
      {"measurement": "normalized growth", "setting": "locus YER110C, stronger effect = lower value", "value": 1.02},
      {"measurement": "normalized growth", "setting": "locus YER111C, strain swi4, stronger effect = lower value", "value": "0.22 (active)"},
      {"measurement": "normalized growth", "setting": "locus YER155C, strain BEM2 (second series), stronger effect = lower value", "value": "0.489 (active)"},
      {"measurement": "normalized growth", "setting": "locus YER155C, strain BEM2, stronger effect = lower value", "value": "0.664 (active)"},
      {"measurement": "normalized growth", "setting": "locus YER167W, strain BCK2, stronger effect = lower value", "value": "0.865 (active)"},
      {"measurement": "normalized growth", "setting": "locus YFR010W, strain ubp6, stronger effect = lower value", "value": "0.509 (active)"},
      {"measurement": "normalized growth", "setting": "locus YGL078C, strain dbp3, stronger effect = lower value", "value": "0.841 (active)"},
      {"measurement": "normalized growth", "setting": "locus YGL086W, strain mad1, stronger effect = lower value", "value": "0.758 (active)"},
      {"measurement": "normalized growth", "setting": "locus YGL167C, strain pmr1, stronger effect = lower value", "value": "0.757 (active)"},
      {"measurement": "normalized growth", "setting": "locus YGL173C, strain kem1, stronger effect = lower value", "value": "0.497 (active)"},
      {"measurement": "normalized growth", "setting": "locus YGL227W, strain vid30, stronger effect = lower value", "value": 0.954},
      {"measurement": "normalized growth", "setting": "locus YGL240W, strain doc1, stronger effect = lower value", "value": 0.968},
      {"measurement": "normalized growth", "setting": "locus YGL248W, strain PDE1, stronger effect = lower value", "value": "0.775 (active)"},
      {"measurement": "normalized growth", "setting": "locus YGL253W, strain hxk2, stronger effect = lower value", "value": "0.71 (active)"},
      {"measurement": "normalized growth", "setting": "locus YGR135W, strain pre9, stronger effect = lower value", "value": "0.822 (active)"},
      {"measurement": "normalized growth", "setting": "locus YGR252W, strain gcn5, stronger effect = lower value", "value": "0.716 (active)"},
      {"measurement": "normalized growth", "setting": "locus YHR013C, strain ard1, stronger effect = lower value", "value": "0.577 (active)"},
      {"measurement": "normalized growth", "setting": "locus YHR027C, strain rpn1, stronger effect = lower value", "value": "0.554 (active)"},
      {"measurement": "normalized growth", "setting": "locus YHR030C, strain SLT2, stronger effect = lower value", "value": "0.898 (active) and 0.73 (active)"},
      {"measurement": "normalized growth", "setting": "locus YHR079C, strain IRE1 (second series), stronger effect = lower value", "value": "0.182 (active)"},
      {"measurement": "normalized growth", "setting": "locus YHR079C, strain IRE1, stronger effect = lower value", "value": "0.654 (active)"},
      {"measurement": "normalized growth", "setting": "locus YHR094C, strain hxt1, stronger effect = lower value", "value": 0.98},
      {"measurement": "normalized growth", "setting": "locus YHR129C, strain ARP1, stronger effect = lower value", "value": "0.693 (active)"},
      {"measurement": "normalized growth", "setting": "locus YHR142W, strain chs7, stronger effect = lower value", "value": "0.536 (active)"},
      {"measurement": "normalized growth", "setting": "locus YHR200W, strain rpn10, stronger effect = lower value", "value": "0.817 (active)"},
      {"measurement": "normalized growth", "setting": "locus YIL066C, strain RNR3, stronger effect = lower value", "value": "0.768 (active)"},
      {"measurement": "normalized growth", "setting": "locus YIL073C, strain SPO22, stronger effect = lower value", "value": "0.508 (active)"},
      {"measurement": "normalized growth", "setting": "locus YIL125W, strain kgd1, stronger effect = lower value", "value": "0.783 (active)"},
      {"measurement": "normalized growth", "setting": "locus YIR030C, strain dcg1, stronger effect = lower value", "value": "0.812 (active)"},
      {"measurement": "normalized growth", "setting": "locus YJL092W, strain hpr5, stronger effect = lower value", "value": "0.9 (active)"},
      {"measurement": "normalized growth", "setting": "locus YJL095W, strain BCK1 (second series), stronger effect = lower value", "value": "0.754 (active)"},
      {"measurement": "normalized growth", "setting": "locus YJL095W, strain BCK1, stronger effect = lower value", "value": "0.105 (active) and 0.759 (active)"},
      {"measurement": "normalized growth", "setting": "locus YJL115W, strain asf1, stronger effect = lower value", "value": "0.894 (active)"},
      {"measurement": "normalized growth", "setting": "locus YJL129C, strain trk1, stronger effect = lower value", "value": "0.547 (active)"},
      {"measurement": "normalized growth", "setting": "locus YJL134W, strain LCB3, stronger effect = lower value", "value": "0.872 (active)"},
      {"measurement": "normalized growth", "setting": "locus YJL154C, strain vps35, stronger effect = lower value", "value": "0.816 (active)"},
      {"measurement": "normalized growth", "setting": "locus YJL164C, strain tpk1, stronger effect = lower value", "value": "0.714 (active)"},
      {"measurement": "normalized growth", "setting": "locus YJL166W, strain qcr8, stronger effect = lower value", "value": "0.802 (active)"},
      {"measurement": "normalized growth", "setting": "locus YJL168C, strain set2, stronger effect = lower value", "value": 0.966},
      {"measurement": "normalized growth", "setting": "locus YJL187C, strain SWE1 (second series), stronger effect = lower value", "value": "0.22 (active)"},
      {"measurement": "normalized growth", "setting": "locus YJL187C, strain SWE1, stronger effect = lower value", "value": "0.813 (active)"},
      {"measurement": "normalized growth", "setting": "locus YJR066W, strain TOR1, stronger effect = lower value", "value": "0.684 (active)"}
    ]}
  ]
}
